{
  "source": "paper PMC12820563",
  "about": "“FoxP3 forms a head-to-head dimer in vivo and stabilizes its multimerization on adjacent microsatellites”",
  "note": "In all, about 16,000 sequences were measured (“rpm ratio (pull-down/input)”: median about 0.94, highest 2% from about 1.7 on). Only a selection was taken, and the highest values are over-represented in it overall.",
  "data": [
    {"molecular_target": "T1, MBP-FoxP1dN (Mus musculus, UniProt P58462 326-579)", "T1 sequence": "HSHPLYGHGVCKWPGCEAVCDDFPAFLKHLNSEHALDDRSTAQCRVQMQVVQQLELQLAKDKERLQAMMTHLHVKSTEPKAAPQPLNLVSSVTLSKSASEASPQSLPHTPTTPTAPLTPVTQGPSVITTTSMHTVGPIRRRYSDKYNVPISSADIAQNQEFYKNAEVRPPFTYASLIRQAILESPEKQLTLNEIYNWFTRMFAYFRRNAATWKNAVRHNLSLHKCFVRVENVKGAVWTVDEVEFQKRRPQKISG", "assay": "PD-seq (MBP pull-down with sequencing); 20 mM Tris-HCl pH 7.5, 100 mM NaCl, 1.5 mM MgCl2, 0.4 uM protein, 0.1 uM dsDNA library, 30 min, room temperature, amylose pull-down; high values mean tight binding", "settings": "protein: recombinant; tags: His6-MBP; chain copies: 2; dsDNA, one strand shown", "in_short": "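Amylose resin was used to capture complexes formed during 30 min at room temperature in Tris pH 7.5 buffer with NaCl and MgCl2 between 0.4 µM His6-MBP-tagged mouse FoxP3 or FoxP1 fragment lacking the N-terminus, expressed in E. coli, and 0.1 µM Klenow-filled double-stranded degenerate DNA library. After three washes, the DNA was released with proteinase K, barcoded by PCR and sequenced on Illumina. Binding is pooled-replicate reads-per-million enrichment, pull-down over input.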", "values": [
      {"sequence": "GATGATTGTTCTCCCAGCTGATGAATTCTCTTCATCGAGTAAACAAATTTTCCTAATCTTTCTGTTCAAGCGCCATCTAC", "binding signal": "0.886 RPM ratio (pull-down/input)"},
      {"sequence": "GATGATTGTTCTCCCAGCTGATGAATTGTTGTCCTCGAGTAAACAAATTTTCCTAATCTTTCTGTTCAAGCGCCATCTAC", "binding signal": "2.28 RPM ratio (pull-down/input)"},
      {"sequence": "GATGATTGTTCTCCCAGCTGATGAATTGTGATCGTCGAGTAAACAAATTTTCCTAATCTTTCTGTTCAAGCGCCATCTAC", "binding signal": "1.16 RPM ratio (pull-down/input)"},
      {"sequence": "GATGATTGTTCTCCCAGCTGATGAATTTGTTGTGTCGAGTAAACAAATTTTCCTAATCTTTCTGTTCAAGCGCCATCTAC", "binding signal": "2.48 RPM ratio (pull-down/input)"},
      {"sequence": "GATGATTGTTCTCCCAGCTGATGAATTGTTTGCCTCGAGTAAACAAATTTTCCTAATCTTTCTGTTCAAGCGCCATCTAC", "binding signal": "1.96 RPM ratio (pull-down/input)"},
      {"sequence": "GATGATTGTTCTCCCAGCTGATGAATTGTTTACTTCGAGTAAACAAATTTTCCTAATCTTTCTGTTCAAGCGCCATCTAC", "binding signal": "2.82 RPM ratio (pull-down/input)"},
      {"sequence": "GATGATTGTTCTCCCAGCTGATGAATTTGCATGATCGAGTAAACAAATTTTCCTAATCTTTCTGTTCAAGCGCCATCTAC", "binding signal": "1.05 RPM ratio (pull-down/input)"},
      {"sequence": "GATGATTGTTCTCCCAGCTGATGAATTTCGTTATTCGAGTAAACAAATTTTCCTAATCTTTCTGTTCAAGCGCCATCTAC", "binding signal": "1.01 RPM ratio (pull-down/input)"},
      {"sequence": "GATGATTGTTCTCCCAGCTGATGAATTTTGCTATTCGAGTAAACAAATTTTCCTAATCTTTCTGTTCAAGCGCCATCTAC", "binding signal": "1.32 RPM ratio (pull-down/input)"},
      {"sequence": "GATGATTGTTCTCCCAGCTGATGAATTGTTTGTCTCGAGTAAACAAATTTTCCTAATCTTTCTGTTCAAGCGCCATCTAC", "binding signal": "2.6 RPM ratio (pull-down/input)"},
      {"sequence": "GATGATTGTTCTCCCAGCTGATGAATTCCCTGTTTCGAGTAAACAAATTTTCCTAATCTTTCTGTTCAAGCGCCATCTAC", "binding signal": "0.907 RPM ratio (pull-down/input)"},
      {"sequence": "GATGATTGTTCTCCCAGCTGATGAATTACGATCGTCGAGTAAACAAATTTTCCTAATCTTTCTGTTCAAGCGCCATCTAC", "binding signal": "0.952 RPM ratio (pull-down/input)"},
      {"sequence": "GATGATTGTTCTCCCAGCTGATGAATTTTGAGGGTCGAGTAAACAAATTTTCCTAATCTTTCTGTTCAAGCGCCATCTAC", "binding signal": "0.774 RPM ratio (pull-down/input)"},
      {"sequence": "GATGATTGTTCTCCCAGCTGATGAATTCCTAATCTCGAGTAAACAAATTTTCCTAATCTTTCTGTTCAAGCGCCATCTAC", "binding signal": "0.834 RPM ratio (pull-down/input)"},
      {"sequence": "GATGATTGTTCTCCCAGCTGATGAATTGTTTATTTCGAGTAAACAAATTTTCCTAATCTTTCTGTTCAAGCGCCATCTAC", "binding signal": "2.77 RPM ratio (pull-down/input)"},
      {"sequence": "GATGATTGTTCTCCCAGCTGATGAATTATGTTAATCGAGTAAACAAATTTTCCTAATCTTTCTGTTCAAGCGCCATCTAC", "binding signal": "1.21 RPM ratio (pull-down/input)"},
      {"sequence": "GATGATTGTTCTCCCAGCTGATGAATTTCATGTTTCGAGTAAACAAATTTTCCTAATCTTTCTGTTCAAGCGCCATCTAC", "binding signal": "0.998 RPM ratio (pull-down/input)"},
      {"sequence": "GATGATTGTTCTCCCAGCTGATGAATTGCGATTTTCGAGTAAACAAATTTTCCTAATCTTTCTGTTCAAGCGCCATCTAC", "binding signal": "1.25 RPM ratio (pull-down/input)"},
      {"sequence": "GATGATTGTTCTCCCAGCTGATGAATTGTCCCTCTCGAGTAAACAAATTTTCCTAATCTTTCTGTTCAAGCGCCATCTAC", "binding signal": "0.967 RPM ratio (pull-down/input)"},
      {"sequence": "GATGATTGTTCTCCCAGCTGATGAATTTTATTACTCGAGTAAACAAATTTTCCTAATCTTTCTGTTCAAGCGCCATCTAC", "binding signal": "1.01 RPM ratio (pull-down/input)"},
      {"sequence": "GATGATTGTTCTCCCAGCTGATGAATTGACCTTCTCGAGTAAACAAATTTTCCTAATCTTTCTGTTCAAGCGCCATCTAC", "binding signal": "0.921 RPM ratio (pull-down/input)"},
      {"sequence": "GATGATTGTTCTCCCAGCTGATGAATTGTTTGCATCGAGTAAACAAATTTTCCTAATCTTTCTGTTCAAGCGCCATCTAC", "binding signal": "2.26 RPM ratio (pull-down/input)"},
      {"sequence": "GATGATTGTTCTCCCAGCTGATGAATTCCTATTATCGAGTAAACAAATTTTCCTAATCTTTCTGTTCAAGCGCCATCTAC", "binding signal": "1.33 RPM ratio (pull-down/input)"},
      {"sequence": "GATGATTGTTCTCCCAGCTGATGAATTTTATCTGTCGAGTAAACAAATTTTCCTAATCTTTCTGTTCAAGCGCCATCTAC", "binding signal": "0.918 RPM ratio (pull-down/input)"},
      {"sequence": "GATGATTGTTCTCCCAGCTGATGAATTCTTGTTGTCGAGTAAACAAATTTTCCTAATCTTTCTGTTCAAGCGCCATCTAC", "binding signal": "2.6 RPM ratio (pull-down/input)"},
      {"sequence": "GATGATTGTTCTCCCAGCTGATGAATTGCAGCAATCGAGTAAACAAATTTTCCTAATCTTTCTGTTCAAGCGCCATCTAC", "binding signal": "1.33 RPM ratio (pull-down/input)"},
      {"sequence": "GATGATTGTTCTCCCAGCTGATGAATTTTTTGTATCGAGTAAACAAATTTTCCTAATCTTTCTGTTCAAGCGCCATCTAC", "binding signal": "1.26 RPM ratio (pull-down/input)"},
      {"sequence": "GATGATTGTTCTCCCAGCTGATGAATTTCCGGAATCGAGTAAACAAATTTTCCTAATCTTTCTGTTCAAGCGCCATCTAC", "binding signal": "0.872 RPM ratio (pull-down/input)"},
      {"sequence": "GATGATTGTTCTCCCAGCTGATGAATTGAGTTCGTCGAGTAAACAAATTTTCCTAATCTTTCTGTTCAAGCGCCATCTAC", "binding signal": "0.82 RPM ratio (pull-down/input)"},
      {"sequence": "GATGATTGTTCTCCCAGCTGATGAATTCAATGAATCGAGTAAACAAATTTTCCTAATCTTTCTGTTCAAGCGCCATCTAC", "binding signal": "0.93 RPM ratio (pull-down/input)"},
      {"sequence": "GATGATTGTTCTCCCAGCTGATGAATTTCGTTAATCGAGTAAACAAATTTTCCTAATCTTTCTGTTCAAGCGCCATCTAC", "binding signal": "0.996 RPM ratio (pull-down/input)"},
      {"sequence": "GATGATTGTTCTCCCAGCTGATGAATTTCCTGTTTCGAGTAAACAAATTTTCCTAATCTTTCTGTTCAAGCGCCATCTAC", "binding signal": "0.949 RPM ratio (pull-down/input)"},
      {"sequence": "GATGATTGTTCTCCCAGCTGATGAATTCTTATGTTCGAGTAAACAAATTTTCCTAATCTTTCTGTTCAAGCGCCATCTAC", "binding signal": "1.21 RPM ratio (pull-down/input)"}
    ]}
  ]
}
